# According to a collection of fitness landscapes (doi:10.1016/j.celrep.2020.107928):
# In all, about 81,000 sequences were measured (“one-hybrid fitness for binding NBS DNA”: median about -0.1, highest 2% from about 0.36 on). The entries come from a sample that favours the highest values as a whole.
# B1: Caulobacter ParB omega fusion; a variant is named by its letters at X, in order, B8GW30 (parent)
# chain: MESVVVGEPGMSEGRRGLGRGLSALLGEVDAAPAQAPGEQLGGSREAPIEILQRNPDQPRRTFREEDLEDLSNSIREKGVLQPILVRPSPDTAGEYQIVAGERAWRAAQRAGLKTVPIMVRELDDLAVLEIGIIENVQRADLNVLEEALSYKVLMEKFERTQENIAQTIGKSXSHVANXMRLLXLPDEVQSYLVSGELTAXHARAIAAAADPVALAKQIIEGGLSVRETEALARKAPNLSAGKSKGGRPPRVKDTDTQALESDLSSVLGLDVSIDHRGSTGTLTITYATLEQLDDLCNRLTRGI
# Variants of: B1
# Test: one-hybrid fitness for binding NBS DNA (the Noc-binding site; scaled: cognate 1, non-cognate 0); higher = stronger binding
# Conditions: with NBS DNA site
# How it was run: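 Selection: bacterial one-hybrid in E. coli USO, HIS3 reporter with the site 19 bp from the promoter, 48 hours at 37°C on M9-minus-histidine plus 0.1 mM IPTG and 5 mM 3-AT. Libraries were Caulobacter ParB with four randomised specificity codons, sequenced on Illumina before and after selection. Fitness is the rescaled log change in variant-to-wild-type read ratio, anchored to the cognate and non-cognate sites.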
row,Variant,one-hybrid fitness for binding NBS DNA
1,FMPK,0.314
2,RISS,0.358
3,SLQG,≤ 0.2
4,DCLR,≤ 0.2
5,PTRA,≤ 0.2
6,RWVV,≤ 0.2
7,QWNR,0.304
8,QMMQ,≤ 0.2
9,CVMR,≤ 0.2
10,TNHL,≤ 0.2
11,ESDR,≤ 0.2
12,LVTW,≤ 0.2
13,PNSF,≤ 0.2
14,LPGR,≤ 0.2
15,QLIH,≤ 0.2
16,RCKG,≤ 0.2
17,RCNM,≤ 0.2
18,RRNM,0.428
19,RRDM,≤ 0.2
20,RRVG,0.298
21,RRKG,0.461
22,YVLT,≤ 0.2
23,LIAF,≤ 0.2
24,KLGG,≤ 0.2

row,Variant,one-hybrid fitness for binding NBS DNA
1,ELRQ,≤ 0.2
2,RSSE,≤ 0.2
3,GPWL,≤ 0.2
4,QLGA,≤ 0.2
5,QCGA,0.364
6,QSGA,0.291
7,QAGA,0.221
8,QHGA,0.208
9,QRGA,0.653
10,PSYL,≤ 0.2
11,ACER,≤ 0.2
12,PNTQ,≤ 0.2
13,RHAD,≤ 0.2
14,RAAN,≤ 0.2
15,RAAR,0.385
16,RIFR,0.243
17,RHFR,0.206
18,RAFR,0.27
19,RHAR,0.427
20,RLAN,≤ 0.2
21,RIAN,≤ 0.2
22,RLFR,0.247
23,RIAR,0.384
24,RLAR,0.42

row,Variant,one-hybrid fitness for binding NBS DNA
1,RMFS,0.221
2,FGDR,≤ 0.2
3,GIAC,≤ 0.2
4,MKIR,≤ 0.2
5,FHKW,≤ 0.2
6,PVKH,≤ 0.2
7,TANL,≤ 0.2
8,VPPG,≤ 0.2
9,KWAS,≤ 0.2
10,RSAR,0.438
11,RFAR,0.242
12,RCAR,0.529
13,RSFR,0.28
14,RSAH,≤ 0.2
15,RPAR,≤ 0.2
16,PHEL,≤ 0.2
17,IQNS,≤ 0.2
18,WRET,≤ 0.2
19,AVER,≤ 0.2
20,TMML,≤ 0.2
21,YKDH,0.692
22,YKDS,0.297
23,YKNT,≤ 0.2
24,YKDT,0.385

row,Variant,one-hybrid fitness for binding NBS DNA
1,YKDR,0.512
2,YKNR,≤ 0.2
3,YKDN,≤ 0.2
4,YKYR,≤ 0.2
5,YKYT,≤ 0.2
6,PGCP,≤ 0.2
7,ARAS,≤ 0.2
8,RMPC,≤ 0.2
9,IYSS,≤ 0.2
10,KREW,≤ 0.2
11,VDGI,≤ 0.2
12,QVNY,≤ 0.2
13,CDAR,≤ 0.2
14,CPEM,≤ 0.2
15,GLTI,≤ 0.2
16,PMWG,≤ 0.2
17,NFKT,≤ 0.2
18,RMKM,0.216
19,RFVT,≤ 0.2
20,RSKT,0.618
21,RFKT,0.512
22,RSKP,≤ 0.2
23,RSVT,0.238
24,RMVT,0.296

row,Variant,one-hybrid fitness for binding NBS DNA
1,RAKT,0.623
2,RAVT,0.237
3,RAKN,≤ 0.2
4,RMKT,0.606
5,PIPI,≤ 0.2
6,SQAS,≤ 0.2
7,ERWR,≤ 0.2
8,DMMR,≤ 0.2
9,DFLL,≤ 0.2
10,AIKF,≤ 0.2
11,LHHN,≤ 0.2
12,WGHS,≤ 0.2
13,RCSQ,≤ 0.2
14,RHKD,≤ 0.2
15,RCKT,0.653
16,RIVT,0.243
17,RHVT,≤ 0.2
18,RPKT,≤ 0.2
19,RIKN,≤ 0.2
20,RIKT,0.623
21,REKT,≤ 0.2
22,RHKT,0.578
23,HNER,≤ 0.2
24,YSVR,≤ 0.2

row,Variant,one-hybrid fitness for binding NBS DNA
1,NNAI,≤ 0.2
2,ECLL,≤ 0.2
3,LKEG,≤ 0.2
4,QSAN,≤ 0.2
5,QSAP,≤ 0.2
6,QSAT,0.395
7,QAAT,0.401
8,QAAH,≤ 0.2
9,QAFT,0.326
10,QIAT,0.28
11,QCAT,0.533
12,QLFT,0.289
13,QPAT,≤ 0.2
14,QLAH,≤ 0.2
15,QLAT,0.396
16,DLIW,≤ 0.2
17,GYPG,≤ 0.2
18,MTVA,≤ 0.2
19,ELQY,≤ 0.2
20,NMPC,≤ 0.2
21,YMLA,≤ 0.2
22,PNNH,≤ 0.2
23,STTR,≤ 0.2
24,GQTC,≤ 0.2

row,Variant,one-hybrid fitness for binding NBS DNA
1,PTRL,≤ 0.2
2,ITAS,≤ 0.2
3,QHAT,0.41
4,QHAD,≤ 0.2
5,QHFT,0.312
6,IDNR,0.348
7,HTGM,≤ 0.2
8,DSKV,≤ 0.2
9,QPFS,≤ 0.2
10,QRAD,0.25
11,QRAP,0.264
12,QCFS,0.397
13,QRAH,0.583
14,QPAS,≤ 0.2
15,QRAE,0.332
16,QRAS,0.684
17,QCAS,0.451
18,QSAS,0.356
19,QRAF,0.302
20,QSFS,0.256
21,LCKS,≤ 0.2
22,STRH,≤ 0.2
23,SLSS,≤ 0.2
24,AMPP,≤ 0.2

row,Variant,one-hybrid fitness for binding NBS DNA
1,HDRS,≤ 0.2
2,NECS,≤ 0.2
3,AAGK,≤ 0.2
4,QPEY,≤ 0.2
5,QCAM,≤ 0.2
6,QCAQ,≤ 0.2
7,QRAQ,0.412
8,QRFQ,0.226
9,QRAC,0.391
10,QRFS,0.597
11,QRFM,0.22
12,QCAC,≤ 0.2
13,QRFC,0.289
14,QRAM,0.404
15,QRFP,0.201
16,QRFD,≤ 0.2
17,QSIQ,≤ 0.2
18,KPVS,≤ 0.2
19,YYMR,≤ 0.2
20,RFQM,≤ 0.2
21,GDHK,≤ 0.2
22,LAMD,≤ 0.2
23,SSIR,≤ 0.2
24,QCAN,≤ 0.2

row,Variant,one-hybrid fitness for binding NBS DNA
1,QRFN,0.353
2,QRAN,0.39
3,RKVY,≤ 0.2
4,RKVD,≤ 0.2
5,RKKD,≤ 0.2
6,RKDY,≤ 0.2
7,RKKY,0.38
8,RKKP,≤ 0.2
9,RKYY,≤ 0.2
10,RKKS,0.653
11,RKRY,0.366
12,RCKY,0.318
13,RKVS,0.426
14,RKVN,≤ 0.2
15,HLAI,≤ 0.2
16,KRLI,≤ 0.2
17,TRHK,≤ 0.2
18,TTRF,≤ 0.2
19,RAYA,≤ 0.2
20,ISTD,≤ 0.2
21,AALA,≤ 0.2
22,TDSY,≤ 0.2
23,AIFT,≤ 0.2
24,PYDR,≤ 0.2

row,Variant,one-hybrid fitness for binding NBS DNA
1,VNLC,≤ 0.2
2,PDQF,≤ 0.2
3,RKKN,0.252
4,RKVH,0.211
5,RKKH,0.465
6,LEGG,≤ 0.2
7,TKHA,≤ 0.2
8,QTGS,0.557
9,QTGD,≤ 0.2
10,QTGC,0.246
11,QTGP,≤ 0.2
12,QTGN,0.255
13,QTGH,0.424
14,LWYM,≤ 0.2
15,PADY,≤ 0.2
16,QSPS,≤ 0.2
17,CWRG,≤ 0.2
18,QCIS,0.364
19,QSIS,0.232
20,QSRS,0.64
21,CWIG,0.406
22,QCPS,0.299
23,QCYS,0.432
24,QPYS,≤ 0.2

row,Variant,one-hybrid fitness for binding NBS DNA
1,QSYS,0.337
2,CWIS,≤ 0.2
3,QCDS,0.28
4,PLRP,≤ 0.2
5,SMYN,≤ 0.2
6,RGCR,≤ 0.2
7,TCIC,≤ 0.2
8,TTYN,≤ 0.2
9,TLLD,≤ 0.2
10,KIRT,≤ 0.2
11,QCRP,0.352
12,QCRS,0.748
13,QPRS,≤ 0.2
14,RLTP,≤ 0.2
15,RTTH,0.24
16,RPTS,≤ 0.2
17,RTTS,0.484
18,RCTS,0.516
19,RATD,≤ 0.2
20,RLTH,≤ 0.2
21,RTTP,≤ 0.2
22,RATH,≤ 0.2
23,RATS,0.433
24,RFTS,0.285

row,Variant,one-hybrid fitness for binding NBS DNA
1,RLTS,0.396
2,YRMT,≤ 0.2
3,EQDS,≤ 0.2
4,AANY,≤ 0.2
5,LYKT,≤ 0.2
6,ECMG,≤ 0.2
7,FKTC,≤ 0.2
8,RKTD,≤ 0.2
9,RSTS,0.433
10,RHTP,≤ 0.2
11,RKTH,0.233
12,RHTS,0.446
13,RKTS,0.583
14,RSTD,≤ 0.2
15,RITH,≤ 0.2
16,RITN,≤ 0.2
17,RITS,0.384
18,RHTN,≤ 0.2
19,RSTH,≤ 0.2
20,LQLL,≤ 0.2
21,ECRD,≤ 0.2
22,QQMC,≤ 0.2
23,IARN,≤ 0.2
24,SSHP,≤ 0.2

row,Variant,one-hybrid fitness for binding NBS DNA
1,VQNC,≤ 0.2
2,RMTD,≤ 0.2
3,RMTN,≤ 0.2
4,RMTS,0.433
5,YHNT,≤ 0.2
6,PFSK,≤ 0.2
7,QSMS,0.302
8,QAMQ,≤ 0.2
9,QCMS,0.379
10,QRMK,0.404
11,QPMS,≤ 0.2
12,QRMQ,0.385
13,QKMS,0.414
14,QKMH,≤ 0.2
15,QKMD,≤ 0.2
16,QSMQ,≤ 0.2
17,QCMK,≤ 0.2
18,QSMK,≤ 0.2
